# Source: PubChem
# Hits are enriched below; roughly 1.7% of the tested compounds scored in any of these assays.
# GLP1R inv ag: inverse agonists of human GLP-1 receptor; HEK293 GLP-1R CRE-luciferase, luminescence, 24 h; GLP-1R form is constitutively active; Potency, µM (titrated, usually from 38.3 µM), inactives show at the highest dose activity change, negative = inhibition, actives largely listed as inhibitors; AID 624417; P43220; 1.6% of 410,000 active; further: on the % scale 0 is the no-effect control and ±100 the full control effect; nearly all actives have a fitted effect of over 55% in size
# Target sequence (P43220 whole entry, looked up): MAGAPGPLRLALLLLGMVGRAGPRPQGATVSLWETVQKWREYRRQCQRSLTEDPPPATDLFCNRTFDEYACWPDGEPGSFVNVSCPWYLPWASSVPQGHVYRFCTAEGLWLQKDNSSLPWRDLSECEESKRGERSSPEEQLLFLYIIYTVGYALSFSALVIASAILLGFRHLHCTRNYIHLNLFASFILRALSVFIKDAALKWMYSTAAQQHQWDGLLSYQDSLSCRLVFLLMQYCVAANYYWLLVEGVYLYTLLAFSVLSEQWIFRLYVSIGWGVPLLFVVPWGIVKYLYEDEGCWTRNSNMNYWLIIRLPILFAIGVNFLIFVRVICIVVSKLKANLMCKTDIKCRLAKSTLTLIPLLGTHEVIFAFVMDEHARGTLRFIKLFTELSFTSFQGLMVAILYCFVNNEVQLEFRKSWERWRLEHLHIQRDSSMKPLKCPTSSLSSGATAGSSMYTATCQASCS
#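 Inverse agonism was detected as reduced cAMP-driven luciferase luminescence after 24 h compound treatment. The cells were HEK293 clones expressing constitutively active human GLP-1R with the reporter. Reporter-only and GPR119 cell lines served as counterscreen controls.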
# HEK293 tox: cytotoxic in the GLP-1 receptor inverse agonist counter-screen. AID 624418. HEK293 cAMP-luciferase reporter cells, luminescence, 24 h. 0.13% of 410,000 active. Potency, µM (titrated, usually from 38.3 µM), without a hit: at the highest dose activity change, negative = inhibition, hits mostly inhibitors;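 further: loss of luciferase light is scored as toxicity; on the % scale 0 is the no-effect control and ±100 the full control effect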
#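 Here, cytotoxicity is scored as loss of luminescence. The MLSMR collection was tested on cells seeded in medium containing 10% Nu serum, with a 24 hr compound exposure preceded by 12 hours of culture.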
# GLP1R ag: GLP-1 receptor (human) agonism; Potency, µM (titrated, usually from 45.6 µM), for inactives: at the highest dose activation, hits mostly activators; HEK293 GLP-1R CRE-luciferase, luminescence, 4-6 h; cells express a hypersensitive GLP-1R form; AID 624172; 0.007% of 380,000 active; further: % of control where 0% means no effect
# * = called active by the depositor; u = inconclusive; x = no result given. The call rests on the fitted dose curve; in most records, active means well fitted curve in the direction sought with a large enough effect; inconclusive means small, poorly fitted or top-dose-only effect, or another doubt; inactive means no such curve, though single readings can be large; an effect the other way counts as inactive or inconclusive. Potency means the concentration at half of the fitted maximal effect.
SMILES,GLP1R inv ag,HEK293 tox,GLP1R ag
C/C(=N\NC(=O)c1cc(C)nc2ccccc12)c1ccncc1,-17%,-33%,-1%
CC(=O)Nc1ccc(Nc2nc3ccc(C)cc3n3nnnc23)cc1,33%,1%,x
Cc1ccc2ccc(C(Nc3ccccc3)c3ccccc3)c(O)c2n1 (stereo not given),6.3µM*,6%,x
CCN(CC)S(=O)(=O)c1ccc(C)c(NC(=S)NC2CCCCC2)c1,u,-4%,11%
COc1ccc(C)cc1NC(=O)CN(c1ccccc1F)S(C)(=O)=O,2%,9%,1%
COc1ccc(OC)c(S(=O)(=O)N2CCN(c3ccccc3)CC2)c1,-17%,-4%,3%
COc1ccc(S[C@@H](CCN2CC[C@H](NC(=O)OCc3ccccc3)CCC2=O)c2ccccc2)cc1,3.2µM*,-3%,-3%
Cc1cccc(OCc2nnc(SCCC(=O)O)n2-c2ccccc2)c1,9%,2%,-5%
Cc1ccc(-n2cc(-c3ccccc3)c3c(N4CCOCC4)ncnc32)cc1,3.5µM*,-17%,7%
Cc1nc2nncn2c(Nc2ccc(F)cc2)c1C,-7%,-6%,x
Cc1cccc2[nH]c3c(N4CC=C(c5ccc(F)cc5)CC4)ncnc3c12,10µM*,-56%,-1%
CCN(c1ccccc1)S(=O)(=O)c1cc(C(=O)NCC(c2ccc(OC)cc2)N(C)C)ccc1C (stereo not given),11µM*,-7%,1%
CCCCN1C[C@H](CSC)[C@@H](CC(=O)Nc2ccc(Br)cc2)C1=O,u,-2%,16%
Cc1cc2nc(-c3ccc[nH]c3=O)n(Cc3ccc(F)cc3)c2cc1C,u,2%,10%
CCOc1ccc(OCC)c(NC(=O)CN2CCN(c3cc(C)ccc3C)CC2)c1,13µM*,u,0%
CC(=O)c1ccc(S(=O)(=O)N(C)CC(=O)Nc2cc(C)on2)cc1,23%,13%,-17%
S=C(NCc1ccccc1)NCc1ccc(CNC(=S)NCc2ccccc2)cc1,-30%,3%,-1%
O=C(N[C@@H](Cc1ccccc1)C(=O)N1CCN(S(=O)(=O)c2ccc(F)cc2)CC1)c1ccco1,10%,3%,-11%
Cc1noc(/C=C/c2ccco2)c1S(=O)(=O)N1CCC(C(=O)Nc2ccc(F)c(Cl)c2)CC1,u,-11%,x
COc1cc(-c2nc3ccc(Cl)cn3c2Nc2ccc3c(c2)OCO3)ccc1O,u,0%,x
COc1ccc(NC(=O)CCc2c(C)nc3c(-c4ccc(F)cc4)c(C)nn3c2C)c(OC)c1,-6%,-3%,-1%
COc1ccc(-c2cn3cccnc3n2)cc1NC(=O)Nc1cc(C)ccc1C,u,-23%,x
Cc1ccc(S(=O)(=O)N2CCN(C(=O)CSc3ncn[nH]3)CC2)cc1,17%,-1%,-1%
C[C@H](CO)N1C[C@H](C)[C@H](CN(C)C(=O)Nc2ccc3c(c2)OCCO3)OCc2cnnn2CCCC1=O,3%,5%,6%
C=CCC1(CC=C)CCCN1C(=O)c1cc(COc2ccc(F)c(F)c2)on1,2.8µM*,8%,4%
SMILES,GLP1R inv ag,HEK293 tox,GLP1R ag
CN(C(=O)CSc1nc2ccccc2n1Cc1cccc(C(F)(F)F)c1)c1ccccc1,10µM*,-18%,x
O=C(O)[C@H](Cc1ccccc1)NC(=O)C(c1ccccc1)(c1ccccc1)c1ccccc1,10µM*,0%,-4%
COCCNc1nc(NCC2CCCCC2)c2sc(-c3ccccc3)cc2n1,u,u,-2%
CCc1ccc(NC(=O)c2ccc3c(c2)c(C)c(C)n3Cc2ccccc2)cc1,u,-18%,x
COc1ccc(CC2(CO)CCN(Cc3cccn3-c3ccccn3)CC2)cc1,u,6%,12%
Cc1cc(C)c(NC(=O)CN2C(=O)CC(C)S(=O)(=O)c3ccccc32)c(C)c1 (stereo not given),1%,-11%,-2%
O=S(=O)(Nc1cccc(-c2ccc(N3CCCCCC3)nn2)c1)c1ccccc1F,u,4%,5%
COc1cc(C(=O)N(C)C2CCCCC2)cc(OC)c1OC,10%,8%,-3%
COc1cccc(C(=O)NC2CC3CCCC(C2)N3CC(=O)Nc2ccccc2C(F)(F)F)c1 (stereo not given),2.2µM*,-8%,8%
CCCC[C@@H]1CNCCN1CCc1cc(C(F)(F)F)cc(C(F)(F)F)c1,11µM*,u,-7%
O=C(Nc1ccc(Br)cc1)C1CCN(S(=O)(=O)c2cccc3nsnc23)CC1,-5%,7%,-2%
O=C(OCc1cn([C@H]2CN(C(=O)C3CCCCC3)[C@@H](c3ccc(Cl)cc3)C[C@@H]2O)nn1)c1ccccc1,11µM*,-17%,1%
O=C(O)CC(CC(=O)N1CCN(C(=O)c2ccco2)CC1)c1ccccc1 (stereo not given),14%,0%,-1%
C=CCc1cc(Cl)ccc1OCCOCCNCCOC,u,u,4%
O=C(c1ccccc1)N(Cc1ccccc1)Cc1ccccc1,u,4%,14%
Fc1ccccc1C1CCN(Cc2nc(CC3CC3)no2)C1 (stereo not given),u,4%,23%
O=C(Nc1ccc(Cl)c(S(=O)(=O)N2CCOCC2)c1)c1ccc2c(c1)OCO2,11µM*,-17%,0%
COc1ccccc1Cc1c(C2CCCCC2)nc2ccc(Cl)cn12,3.5µM*,u,-3%
